Test results taken from PubChem BioAssay AID2275 (Broad Institute, 2010).
Hit rate of the full screen: of about 30,000 compounds, about 190 (0.63%) were called active. The sample as a whole holds a higher share of actives than the screen did. Values without a mark were called inactive. Rule as the data show it: active = viability loss activity score above about 50%; inconclusive = no clear call, values can overlap the other calls; inactive = below about 35%.

Assay: cytotoxicity in HRASV12-transformed BJ fibroblasts – cell-based, luminescence, CellTiterGlo ATP, primary screen (AID 2275);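 also: higher score means fewer live cells and less ATP luminescence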
Details: BJeLR fibroblasts viability, 48 h, hits give high values, HRASV12, hTERT and SV40 LT/ST transformed, concentration not given here

Row | SMILES | viability loss activity score
1 | S=C(Nc1cccc(Cl)c1)N1CCCN(Cc2ccccc2Cl)C1 | -1.27%
2 | N#Cc1c(-c2ccccc2)c(-c2ccccc2)nn(CC(=O)NN)c1=O | 26.9%
3 | COc1ccc(Cn2c(=O)oc3ccccc32)cc1 | -1.69%
4 | CC1=C(C(=O)Nc2ccccc2Br)C2(CCCCC2)OC1=O | -3.85%
5 | O=C(CCc1nc2sc3c(c2c(=O)[nH]1)CCCC3)NC1CCCC1 | 1.97%
6 | COc1ccc(C(=O)OC2=C(c3ccccc3)C(=O)c3ccccc3C2=O)cc1 | -6.2%
7 | CC1CCCCN1C(=O)CSc1nc(-c2ccccc2)cc(C(F)(F)F)n1 (centres undefined) | -1.5%
8 | Cc1ccc(S(=O)(=O)N2CCCC2)cc1-c1nnc2c3ccccc3c(C)nn12 | 2.21%
9 | Cc1cc(Nc2ccc(Cl)cc2)c2ccccc2n1 | 12.6%
10 | CCN(/C=C1\SC(=S)N(c2ccc(OC)cc2)C1=O)CC | -2.34%
11 | COc1ccc2[nH]c3c(=O)n(Cc4ccc(C(=O)NCc5cccnc5)cc4)c(=S)[nH]c3c2c1 | 2.75%
12 | NC(=O)Cn1nnc2sc3c(c2c1=O)CCCC3 | 10.6%
13 | CCOC(=O)c1cc(-c2ccc(C)cc2)n(CC(=O)NCC2CCCO2)c1C (centres undefined) | -1.7%
14 | COc1ccc(C(=O)NCc2cc3cc(Cl)ccc3[nH]2)cc1COc1ccccc1Cl | 13.4%
15 | CCCn1cc(SCC(=O)N2CCc3ccccc32)c2ccccc21 | 1.29%
16 | O=C1/C(=C/c2cccc(Br)c2)SC(=S)N1CC(=O)N1CCCc2ccccc21 | -6.26%
17 | Cc1cccc(C(=O)Nc2ccc(NC(=O)c3ccco3)cc2)c1 | 0.303%
18 | CCCN(C(=O)CCc1nc(-c2ccccc2F)no1)c1ccccc1C | 14.3%
19 | CC(=O)Nc1ccc(Nc2c3c4c(cccc4[nH]c2=O)C(=O)c2ccccc2-3)cc1 | 59.2% (active)
20 | O=C(O)c1ccc(CNCCc2ccccc2)s1 | 0.164%
21 | Cc1ccccc1OC1C(=O)N(CCc2ccc(F)cc2)C1c1ccc2c(c1)OCO2 (centres undefined) | 0.258%
22 | O=C(CSc1ccccn1)NCc1ccccc1 | -3.11%
23 | Cc1ccc(-n2nnnc2-c2cnn(-c3ccccc3)c2C)cc1 | -4%
24 | COc1cc(OC)cc(C2C(C#N)=C(N)OC(N)=C2C#N)c1 | 1.86%
